Reference: the supplement of paper PMC8253809

Legend:
Experiment in all cases: growth inhibition (% activity, log2 RLU normalised to DMSO / staurosporine); higher = more growth inhibition
Conditions in all cases: 33 µM
DIPGX29 = system: DIPGX29 (H3.3 K27M diffuse intrinsic pontine glioma line)
In short: (§1)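 On Geltrex-coated 384-well plates, pHGG cell lines and H9-derived neural stem cells were grown with approved drugs pinned in at a single final concentration of about 33 μM, in triplicate, for 7 days at 37 °C, 5% CO2. Per-plate normalisation of log2-transformed CellTiter-Glo luminescence to % activity between solvent and positive control wells followed. Each growth-inhibition value is the median over the replicates.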

DIPGX37 = system: DIPGX37 (H3.3 K27M diffuse intrinsic pontine glioma line)
In short: as §1

DIPGX7 = system: DIPGX7 (H3.3 K27M diffuse intrinsic pontine glioma line)
In short: as §1

DIPGX9 = system: DIPGX9 (diffuse intrinsic pontine glioma line)
In short: as §1

HGGX39 = system: HGGX39 (paediatric high-grade glioma line)
In short: as §1

HGGX6 = system: HGGX6 (H3.3 G34R paediatric high-grade glioma line)
In short: as §1

HNSC = system: HNSC
In short: as §1

SUDIPGIV = system: SUDIPGIV (diffuse intrinsic pontine glioma line)
In short: as §1

SUDIPGVI = system: SUDIPGVI (diffuse intrinsic pontine glioma line)
In short: as §1

SUDIPGXIII = system: SUDIPGXIII (diffuse intrinsic pontine glioma line)
In short: as §1

| Compound | growth inhibition (DIPGX29) [%] | growth inhibition (DIPGX37) [%] | growth inhibition (DIPGX7) [%] | growth inhibition (DIPGX9) [%] | growth inhibition (HGGX39) [%] | growth inhibition (HGGX6) [%] | growth inhibition (HNSC) [%] | growth inhibition (SUDIPGIV) [%] | growth inhibition (SUDIPGVI) [%] | growth inhibition (SUDIPGXIII) [%] |
| --- | --- | --- | --- | --- | --- | --- | --- | --- | --- | --- |
| CC(=O)OCC[N+](C)(C)C | 1.68 | 3.32 | 3.73 | 1.49 | 1.63 | 1.69 | 4.52 | 1.04 | 2.81 | -0.303 |
| CNC(=O)c1cc(Oc2ccc(NC(=O)Nc3ccc(Cl)c(C(F)(F)F)c3)cc2)ccn1 | 35.1 | 67.2 | 28.2 | 25.6 | 50.7 | 32 | 76.1 | 41.2 | 60.7 | 69.3 |
| CN(C)CCCC1(c2ccc(F)cc2)OCc2cc(C#N)ccc21 (stereo not given) | 1.68 | 3.31 | 3.03 | 1.7 | 2.63 | 3.21 | -0.115 | 1.18 | 1.71 | 0.506 |
| O=C(Oc1ccccc1C(=O)O)c1ccccc1O | -4.53 | -1.4 | 0.584 | -2.94 | -1.64 | -6.45 | 9.98 | -3.17 | -8.34 | -0.246 |
| CC(NCCc1ccc(O)cc1)C(O)c1ccc(O)cc1 (stereo not given) | -0.577 | -0.38 | -0.502 | 1.19 | 1.54 | -0.151 | -0.0915 | -0.121 | 1.63 | -1.5 |
| N=C(N)NC(=N)NCCc1ccccc1 | 2.55 | 2.09 | 2.16 | 3.4 | 3.43 | 1.66 | 13 | 3.22 | 7.27 | 2.1 |
| O=c1oc2cc(O)ccc2s1 | 1.14 | 3.19 | 6.79 | 1.73 | 8.04 | 3.75 | 2.15 | 1.11 | 5.42 | 28.9 |
| CCN(CCCc1ccccc1)CCCc1ccccc1 | 2.04 | 0.545 | 5.69 | 0.438 | 7.1 | 5.46 | 4.87 | 0.248 | -1.23 | -0.1 |
| CN1CC(=O)NC1=N | 1.19 | -0.026 | 4.55 | 2.89 | 6.17 | 2.06 | 10.1 | 2.65 | 3.88 | 1.35 |
| CC1=C(C(=O)O)N2C(=O)[C@@H](NC(=O)[C@H](N)c3ccccc3)[C@H]2SC1 | -0.253 | 0.936 | 6.97 | -1.35 | 3.87 | 0.198 | -2.54 | -1.66 | -13.3 | 2.38 |
| C[N+](C)(C)CCCCCC[N+](C)(C)C | -5.28 | -1.26 | 0.491 | -2.94 | -1.88 | -5.38 | 11.7 | -2.32 | -9.56 | 0.369 |
| C#CCC(Cc1cnc2nc(N)nc(N)c2n1)c1ccc(C(=O)N[C@@H](CCC(=O)O)C(=O)O)cc1 (stereo not given in full) | 10.7 | 6.3 | 25 | 9.98 | 22.8 | 24 | 56.1 | 16.5 | 17.6 | 13 |
| Nc1ccc(C(=O)NCC(=O)O)cc1 | -0.487 | -0.247 | -0.0371 | 0.0884 | 1.62 | 2.81 | -1.34 | 1.42 | 1.49 | 0.0926 |
| Cc1cc2nc3c(=O)[nH]c(=O)nc-3n(C[C@H](O)[C@H](O)[C@H](O)CO)c2cc1C | -1.75 | 2.89 | 0.461 | -0.233 | 2.78 | -1.29 | 6.98 | 4.43 | 2.29 | 1.1 |
| COCCc1ccc(OCC(O)CNC(C)C)cc1 (stereo not given) | 0.745 | 0.102 | 1.22 | 2.73 | 2.04 | 1.92 | -0.726 | 0.382 | 2.97 | -0.552 |
| CC1(C)[C@@H](OC(=O)CCC(=O)O)CC[C@]2(C)[C@H]3C(=O)C=C4[C@@H]5C[C@@](C)(C(=O)O)CC[C@]5(C)CC[C@@]4(C)[C@]3(C)CC[C@@H]12 | -0.0896 | -1.93 | -0.476 | -0.36 | 1.22 | -0.666 | 0.455 | -0.927 | 2.1 | 0.0653 |
| CC(C)(CO)[C@@H](O)C(=O)NCCC(=O)O | -2.53 | -0.522 | -0.818 | -0.68 | -0.909 | -0.397 | -0.802 | -0.366 | -3.69 | 1.65 |
| CCCCCCCCCCOc1cc2c(O)c(C(=O)OCC)cnc2cc1OCC | -0.3 | -1.31 | 1.61 | -0.589 | 1.16 | -2.39 | 8.91 | 1.52 | -8.46 | -1.19 |
